# HUVEC tox IL1B = cytotoxicity in IL-1B stimulated HUVEC, primary screen, cytotoxicity control for IL-1B NFkB translocation project, imaging, Hoechst nuclear count, IL-1B stimulus | HUVEC cell count loss | cell count reduction, % at 2 µM | 0.41% of 94,000 active | AID 845, 2007;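 active = cell count reduction more than 3 SD above the screen-wide mean, cut at about 70% in these data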;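 note: normalized per plate to untreated control cells as the no-loss baseline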
# NFkB transloc pot = enhancers of NFkB p65 translocation in HUVEC – imaging, IL-1B stimulus, high-content imaging, primary screen; activation, % at 2 µM; 0.3% of 94,000 active; HUVEC IL-1B NFkB p65 nuclear translocation imaging;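 active = activation above 40%, about the mean plus 3 SD, also judged a hit on visual image review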;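 note: percent activation is computed from the nuclear over cytoplasmic p65 intensity ratio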
# NFkB transloc inh = inhibitors of IL-1B driven NFkB p65 nuclear import, primary screen, imaging, HUVEC, IL-1B stimulus, high-content imaging; AID 796, 2007; HUVEC IL-1B NFkB p65 nuclear translocation imaging; 0.43% of 94,000 active; inhibition, % at 2 µM;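 active = inhibition above about 30% together with a positive call from visual inspection of the well image, limit read from the data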;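 note: nuclear over cytoplasmic p65 intensity ratio measured by imaging; 0% = IL-1B stimulated DMSO wells and 100% = unstimulated DMSO wells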
# cytoskel mod = modifiers of F-actin cytoskeleton organization, primary screen, imaging, HUVEC, phalloidin staining, high-content imaging | AID 836, 2007 | HUVEC TNFa F-actin phalloidin imaging | inhibition, % at 2 µM | 0.18% of 91,000 active;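 active = inhibition above the batch mean plus 3 SD and confirmed as a hit by visual image inspection, cut at about 30% in these data, passing the limit was not always enough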
# VCAM1 TNFa inh = inhibitors of TNFa-induced VCAM1 expression, primary screen, imaging, HUVEC, TNFa stimulus, immunofluorescence. inhibition, % at 2 µM. 0.48% of 95,000 active. HUVEC TNFa-induced VCAM-1 immunofluorescence, high-content imaging;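 active = inhibition above the batch mean plus 3 SD, with images confirmed as a hit by eye, cut at about 37% in these data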;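 note: 0% = TNF-stimulated DMSO wells and 100% = unstimulated control wells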
# TNFa cytotox = cytotoxicity in TNFa-stimulated HUVEC, primary screen, cytotoxicity control for VCAM1 expression modulator project, imaging, Hoechst nuclei count | cell count reduction, % at 2 µM | AID 848, 2007 | 0.17% of 93,000 active | HUVEC TNFalpha-stimulated, Hoechst cell count;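 active = cell count reduction exceeding the screen mean by over 5 SD, scaled to untreated wells per plate, cut at about 78% in these data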;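 note: cells counted after 24 h of TNF alpha exposure following the 1 h pretreatment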
# Starred values were filed as active, the others as inactive; . = not tested or not shown. Most compounds without a hit are left out; they make up all but 1.6% or so of the library.
SMILES,HUVEC tox IL1B,NFkB transloc pot,NFkB transloc inh,cytoskel mod,VCAM1 TNFa inh,TNFa cytotox
CCOC(=O)Cc1csc(NC(=O)c2ccc(Br)s2)n1,89*,9,-9,-2,-9,-7
Cc1cn(C(=O)C(C)N2C(=O)c3ccccc3C2=O)c(C)n1 (stereo not drawn),87*,6,-6,-5,-17,-12
N#CC1=C2SCC(O)(c3ccccc3)N2C(=O)CC1c1cccs1 (stereo not drawn),0,-12,12,35*,17,17
Oc1c(/C=N/c2ncn[nH]2)ccc2ccccc12,17,47*,-47,10,11,-18
Cc1ccc(S(=O)(=O)Cn2nnnc2C(c2ccccc2)N2CCN(c3ccccc3)CC2)cc1 (stereo not drawn),23,-57,57*,-10,-6,-14
CCCc1cc(=O)[nH]c(NCc2ccc(Cl)cc2)n1,90*,0,0,4,15,-6
COc1ccc(Cl)cc1S(=O)(=O)N1CCN(Cc2ccc3c(c2)OCO3)CC1,-78,19,-19,-20,-1,-1
CCCOc1ccc(OC(=O)c2ccc(Br)o2)cc1,-71,-11,11,.,21,-22
CC(C)n1c(SCCCc2ccccc2)nc2c1c(=O)[nH]c(=O)n2C,11,-38,38*,2,7,-9
COCCOC(=O)c1[nH]c2c(c1C)C(=O)CC(c1ccccc1)C2 (stereo not drawn),4,-22,22,22,56*,60
Cc1cc(C)cc(OCc2ccc(C(=O)N3N=C(C(F)F)CC3(O)C(F)F)o2)c1 (stereo not drawn),4,17,-17,-1,-2,-21
Nn1c(SCC(=O)Nc2ccc3c(c2)OCCO3)nnc1C(F)(F)F,-17,3,-3,34*,1,-9
COc1ccccc1-c1cn(S(=O)(=O)c2ccc(C)cc2)nc1N,6,-22,22,-7,91*,-19
O=C(C1CCCCN1S(=O)(=O)c1ccccc1)N1CCCCC1 (stereo not drawn),10,-52,52*,-35,-22,16
CCOC(=O)C1=C(O)/C(=C/c2cn(CC(=O)NCC3CCCO3)c3ccccc23)SC1=Nc1ccc(C)cc1 (stereo not drawn),8,-13,13,20,89*,24
CCOC(=O)C(C)Oc1cccc2c(=O)n(CC(=O)Nc3ccc4c(c3)OCCO4)ccc12 (stereo not drawn),-15,-6,6,-5,3,-3
COCc1cc(C)n(CC(=O)Nc2ccc(Cl)cc2Cl)c(=O)c1C#N,-2,41*,-41,15,-10,-8
O=C(NCC(c1cccnc1)N1CCOCC1)c1ccc2c(c1)OCO2 (stereo not drawn),-32,-36,36*,-11,7,1
COc1ccc(-c2cc3ccc(OCc4nn[nH]n4)cc3oc2=O)cc1OC,-1,-2,2,14,51*,77
O=C(CCSc1nc(-c2ccco2)cc(C(F)(F)F)n1)NCc1ccccn1,-15,1,-1,12,4,-36
CCCc1c(C)c2c(C)[nH]nc2oc1=O,.,.,.,-17,-5,-12
Cc1cccc(C)c1NC(=S)N/N=C/c1ccc(OCCC(C)C)cc1,13,2,-2,13,-7,0
CCCNC(=O)CSc1nc(-c2cccs2)cc(C(F)(F)F)n1,0,-22,22,12,10,-12
Cc1cc(C)n(-c2nc3ccccc3nc2N2CCC(C)CC2)n1,5,-6,6,-9,12,-4
Cc1cc(N2CCC(C)CC2)nc(-n2nc(C)cc2C)n1,-6,1,-1,40*,-4,27
O=C(OCC#CCSc1nc2ccccc2s1)c1ccco1,-34,10,-10,1,19,-25
COCCOC(=O)c1[nH]c2c(c1C)C(=O)CC(c1ccc(F)cc1)C2 (stereo not drawn),-12,6,-6,4,20,-23
CCCc1nnc(SCC(=O)O)n1/N=C/c1ccc2c(c1)OCO2,20,-8,8,.,48*,49

# Screens (PubChem)
